Source: PubChem
Only some compounds are listed: those with a hit (about 1.2% of all), similar ones and a draw of the others.
aGal spleen mod: qHTS Assay for Inhibitors and Activators of Human alpha-Galactosidase From Spleen Homogenate; Alpha-galactosidase A (Homo sapiens), P06280; human spleen homogenate, 4MU-alpha-Gal fluorescence, 40 min; Potency, µM (doses to about 80 µM), inactives show at the top dose activity change, negative = inhibition, usual class: inhibitors; 240,000 tested, 0.008% active;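 note: potency is the fitted concentration of half-maximal effect; 0% = enzyme with vehicle and -100% = no enzyme basal signal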
Target sequence (P06280 32-429 limits assumed): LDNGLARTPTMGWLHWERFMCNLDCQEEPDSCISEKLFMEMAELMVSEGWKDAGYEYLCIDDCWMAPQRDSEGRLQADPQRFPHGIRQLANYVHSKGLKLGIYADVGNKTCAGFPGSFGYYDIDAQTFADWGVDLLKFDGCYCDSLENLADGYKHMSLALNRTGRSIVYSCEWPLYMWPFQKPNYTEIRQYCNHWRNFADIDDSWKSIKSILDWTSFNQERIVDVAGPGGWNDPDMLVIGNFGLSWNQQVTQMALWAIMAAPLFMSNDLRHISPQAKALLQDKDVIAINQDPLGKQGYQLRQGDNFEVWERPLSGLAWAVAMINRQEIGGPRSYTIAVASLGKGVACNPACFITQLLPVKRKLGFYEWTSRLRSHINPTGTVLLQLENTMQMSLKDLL
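Human spleen homogenate (1 ug) was the enzyme source, with 4-methylumbelliferyl-alpha-D-galactopyranoside (1 mM final) in pH 5.0 citrate buffer with 0.01% Tween-20. Compounds were titrated; after 40 min at 37C, NaOH/glycine stop, 4-MU fluorescence read; AC50 from Hill fits.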
PKM2 activator: qHTS Assay for Activators of Human Muscle isoform 2 Pyruvate Kinase; purified PKM2, Kinase-Glo ATP luminescence, activation; response scale: 0% is enzyme alone, no compound; Potency, µM (titrated, usually from 57.5 µM), for the others: at the highest dose activation, usual class: activators; 260,000 tested, 0.34% active; Pyruvate kinase PKM (Homo sapiens), P14618; AID 1631, 2009; note: potency is the fitted concentration of half-maximal effect; % is set by controls: 0 for no effect and ±100 for the full control effect; nearly all actives have a fitted effect of over 55% in size
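Purified hPK-M2 (>95%) run at intermediate activity with 0.1 mM ADP and 0.5 mM PEP in 50 mM imidazole pH 7.2, KCl, MgCl2; 1 h room temperature. ATP formed read by Kinase-Glo luminescence; normalized to uninhibited and no-enzyme controls.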
HTT aggregate: qHTS Multiplex Assay to Identify Dual Action Probes in a Cell Model of Huntington: Aggregate Formation (GFP) | 220,000 tested, 1.1% active | PC12 HttQ103-GFP aggregates, Acumen cytometry, 40 h | AID 1688, 2009 | Potency, µM (top dose mostly 46.1 µM), without a hit: at the highest dose activity change, negative = inhibition, most hits filed as inhibitors; note: potency is the fitted concentration of half-maximal effect; % is set by controls: 0 for no effect and ±100 for the full control effect; nearly all actives have a fitted effect of over 60% in size
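Using laser scanning cytometry, GFP-positive aggregates were counted after lysis of PC12 cells induced with 100 nM tebufenozide to express HTT exon 1 Q103–GFP. Compounds were tested in titration.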
HTT ATP protect: qHTS Multiplex Assay to Identify Dual Action Probes in a Cell Model of Huntington: Cytoprotection (ATP). Potency, µM (highest dose often 56.4 µM), for inactives: cytoprotection (ATP increase), actives largely listed as activators. 230,000 tested, 0.14% active. AID 1471, 2008. PC12 HTT-Q103 induced, cytoprotection, ATP luminescence, 40 h; note: potency is the fitted concentration of half-maximal effect; % of control where 0% means no effect; nearly all actives have a fitted effect of over 45% in size
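PC12 cells stably carrying ecdysone-inducible Htt exon 1 (Q103)–GFP were induced with 100 nM tebufenozide (final) alongside library compounds in a dose series. Cytoprotection was scored as retained ATP by ATPlite luminescence.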
GLA inh pH 4.5: qHTS Assay for Inhibitors of Human alpha-Galactosidase at pH 4.5 | AID 1467, 2008 | activity change, negative = inhibition, % at 105 µM | Alpha-galactosidase A (Homo sapiens), P06280 | purified enzyme, 4-MU-alpha-Gal fluorescence, pH 4.5 | 230,000 tested, under 10 active;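 note: 0% = full activity with enzyme and -100% = basal without enzyme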
Numbers without * were called inactive; ? = inconclusive; nt = no result given; ! = not active in a repeat; [ ] = remark or other dose. Calls come from the whole dose curve; as a rule, active = well fitted curve in the direction sought with a large enough effect; inconclusive = small, poorly fitted or top-dose-only effect, or another doubt; inactive = no such curve, though single readings can be large; an effect the other way counts as inactive or inconclusive.

SMILES | aGal spleen mod | PKM2 activator | HTT aggregate | HTT ATP protect | GLA inh pH 4.5
Cc1cc(N2CCN(S(=O)(=O)c3ccc4c(c3)OCCO4)CC2)n2ncnc2n1 | -2% | 25µM* | ? | -30% | 3
COc1ccc(NC(=O)CSc2ccc(-c3cccnc3)nn2)cc1 | nt | -4% | nt | nt | nt
CSCc1nnc(NC(=O)c2ccc(S(=O)(=O)N(CC(C)C)CC(C)C)cc2)o1 | 0% | -2% | 10µM* | -60% | 4
c1ncc(-c2ccoc2)c(NC2CC2)n1 | -4% | nt | nt | -1% | nt
CCn1c(=O)c(-c2ccccc2)c(O)c2ccccc21 | 2% | 6% | -7%[9.22 µM] | 12% | 8
C=Cc1ccccc1Cl | 1% | nt | nt | -19% | nt
COc1cc2c(cc1OC)/C(=C/C(=O)N1CCOCC1)NC(C)(C)C2 | -6% | 25µM* | ? | -15%[10 µM] | -21
CNC(=S)NNC(=O)c1sccc1OCc1ccc(Cl)cc1Cl | 4% | 9% | 9% | -13% | 3
O=c1oc2ccc(Br)cc2cc1S(=O)(=O)c1ccc(F)cc1 | -2% | 2.8µM* | 4% | 18%[10 µM] | 10
C1CCOC1 | -1% | nt | nt | -23% | nt
CC1(C)CC23C(=O)CCC(O)C2(C)CCC13 (configuration not stated) | 1% | nt | nt | nt | -8
Cn1c(=O)c(-c2ccc(Cl)cc2)nc2cnc(Oc3ccccc3)nc21 | 11% | nt | nt | 19% | nt
CC(=O)N[C@H]1CSSC[C@@H](C(=O)N2CCC[C@H]2C(=O)N2CCC[C@H]2C(=O)N[C@@H](CCCCN)C(=O)N[C@@H](CC(=O)O)C(N)=O)NC(=O)CNC(=O)[C@H](Cc2c[nH]c3ccccc23)NC(=O)[C@H](CCCNC(=N)N)NC(=O)[C@@H](Cc2ccc(Cl)c(Cl)c2)NC(=O)[C@H](Cc2cnc[nH]2)NC(=O)[C@H](CCC(=O)O)NC1=O | -6% | nt | nt | nt | nt
CN(C)c1ncc2nc(-c3ccccc3)c(=O)n(CCC#N)c2n1 | 22% | nt | nt | -64% | nt
COCCNc1ncnc2ccc(-c3ccc(N(C)C)cc3)cc12 | 2% | nt | nt | -55% | nt
Cc1ccccc1Oc1nnc(-c2cccs2)c2ccccc12 | 2% | -3% | 3.5µM* | 12%[10 µM] | 1
Cc1cccc(-n2c(SCC(=O)N3CC(=O)Nc4ccccc43)nc3ccccc3c2=O)c1 | 12% | 21% | 19% | 3% | 5
CC(=O)Oc1c(C)cc(Cl)cc1C(=O)Nc1ccc([N+](=O)[O-])cc1Cl | 1% | -2% | 0.25µM* | -58%[10 µM] | 3
CCOc1ncccc1C(=O)NCCN1C(=O)S/C(=C/c2cccs2)C1=O | -1% | 16µM* | -5% | nt | -4
CC(On1nnc2ccccc21)C(=O)N1CCN(Cc2ccccc2)CC1 (configuration not stated) | -2% | 3% | ? | 0.71µM* | -1
COc1ccc(S(=O)(=O)N2CCN(C(=O)COc3ccc4c(C)cc(=O)oc4c3)CC2)cc1 | 10% | 14µM* | -14% | -18%[0.074 µM] | -1
CCOC(=O)c1c(-c2ccco2)csc1N | 5% | 4% | -1% | 6%[10 µM] | -2
COc1cccc(-c2cncnc2NCCc2c[nH]c3ccc(OC)cc23)c1 | 16% | nt | nt | 3.2µM* | nt
CNC[C@H](O)c1ccc(OC(=O)C(C)(C)C)c(OC(=O)C(C)(C)C)c1 | -1%[29.1 µM] | nt | 2%[20.6 µM] | -6%[40.3 µM] | -3
S=c1[nH]nc(C2CCCCC2)n1/N=C/c1ccncc1 | -3% | 1% | 0.22µM* | 1% | 3
SMILES | aGal spleen mod | PKM2 activator | HTT aggregate | HTT ATP protect | GLA inh pH 4.5
O=S(=O)(O)n1ccnc1 (tested in a mixture with another compound) | nt | nt | nt | -13%[10 µM] | nt
CC(=O)Nc1ccc(OCCC[n+]2ccccc2)cc1 | 5% | -2% | 0%[9.22 µM] | -2%[10 µM] | 1
CC(=O)Nc1cccc(C(=O)N2CCN(Cc3ccccc3)CC2)c1 | 5% | 17% | -8% | 7% | -5
O=c1c2sccc2nc(SCc2cc(=O)n3cc(Br)ccc3n2)n1Cc1ccccn1 | -2% | 7.9µM* | 3% | -44% | -7[21.1 µM]
CC(=O)c1c(C)[nH]c(C(=O)OCc2ccccc2)c1C | -7% | 5% | -11% | 23%[10 µM] | nt
CCCOc1ccc(C(=O)NNC(=S)NC(=O)c2ccccc2[N+](=O)[O-])cc1 | nt | 7% | nt | nt | nt
O=C(c1cc(-c2ccccn2)nc2ccc(Br)cc12)N1CCc2ccccc2C1 | 0% | 0% | -8% | 11%[10 µM] | -4
S[C@@H]1CCCN(Cc2ccccc2)C1 | nt | nt | nt | 17%[10 µM] | nt
Nc1ccc(C(=O)NCC(=O)O)cc1 | -16% | nt | -10%[20.6 µM] | 3.2µM*! | 9
O=c1[nH]cnc2c1ncn2C1OC(CO)C(O)C1O (configuration not stated) | 6% | nt | -6% | 8.9µM*! | 0
COc1ccc(S(=O)(=O)Nc2cc(Sc3ncn[nH]3)c(O)c3ccccc23)cc1 | -2% | -32% | -25%[9.22 µM] | -119% | 5
O=[N+]([O-])c1cccc(CSc2ncnc3ccccc23)c1 | -7% | 0% | 15% | 2.2µM* | -6
Cc1cc(NC(=O)c2ccccc2NS(=O)(=O)c2c(C)c(C)cc(C)c2C)no1 | 3% | 9% | -7% | -20% | 12
CCN(C(=O)CC(C)C)c1nnc(Cn2nnc3ccccc32)s1 | -8% | 0% | -27% | 0.89µM* | 1
CCOC(=O)c1c(C)nc2ccccn12 | 9% | 5% | -23% | 4% | -2
CC(=O)/C(=N/Nc1ccccc1[N+](=O)[O-])N1CCCc2ccccc21 | -7% | -2% | 11µM* | nt | -4
Cn1c(=O)c2c(nc(NCc3ccccc3)n2Cc2ccc(F)cc2)n(C)c1=O | 1% | -7% | 20µM* | -21%[10 µM] | -15
Cc1ccc(NS(=O)(=O)c2ccc(Cl)c(C(=O)Nc3ccccc3-c3nc4ccccc4[nH]3)c2)cc1C | 7% | -1% | 11µM* | -27%[10 µM] | -1
CCS(=O)(=O)N1Cc2ccccc2CC1C(=O)Nc1nnc(SCc2ccc(C#N)cc2)s1 (configuration not stated) | -2% | 26% | 13µM* | -5%[10 µM] | -6
c1ccc2[nH]ccc2c1 | nt | nt | 4% | -3% | nt
OCCCn1c(-c2ccccc2)nc(=S)c2c1CCCC2 | -25% | -13% | nt | 2.8µM* | 2
CSc1ccc(Cl)c(C(=O)NCC(C)C)c1 | -4% | -6% | 2µM* | -17%[0.074 µM] | -6
O=C1[C@@H]2C[C@@H]3C[C@H]1C[C@@](O)(C3)C2 | nt | nt | -9% | -44% | nt
CN(C1=C(NC(=O)c2ccccc2)C(=O)c2ccccc2C1=O)C1CCS(=O)(=O)C1 (configuration not stated) | -9% | 1% | 22µM* | -9%[10 µM] | -7
C=C1CCC2[C@](C)(CO)[C@H](O)CC[C@@]2(C)[C@@H]1C/C=C1/C(=O)OC[C@H]1O (some centres not stated) | 3% | nt | nt | 7.1µM* | -6
